Records with an inconclusive call do not appear. Activity calls are given as the source filed them. Unless noted, calls follow the shape of the dose curve; as a rule, active = well fitted cell-killing curve with a large enough effect; inconclusive = small, poorly fitted or top-dose-only effect, or effect the other way; inactive = no such curve, though single readings can be large or run the other way.
What was measured:
[1] = Quantitative High-Throughput drug screen in 47 multiple myeloma cell lines against the NCATS MIPE library collection: KMS28PE_JCRB cell viability assay (AID 1918983); also: potency is read from the fitted curve at half-maximal effect; nearly all actives have a fitted effect of over 35% in size
Summary of the method: (§1)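 Plated at 500 cells per well, myeloma lines received MIPE 4.0 compounds by pin tool. Following 48 h culture at 37 °C, CellTiter-Glo luminescence gave viability relative to DMSO and media-only controls.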

[2] = Quantitative High-Throughput drug screen in 47 multiple myeloma cell lines against the NCATS MIPE library collection: L363_DSMZ cell viability assay (AID 1918984); also: potency is read from the fitted curve at half-maximal effect; nearly all actives have a fitted effect of over 40% in size
Summary of the method: as §1

[3] = Quantitative High-Throughput drug screen in 47 multiple myeloma cell lines against the NCATS MIPE library collection: KMS34_JCRB cell viability assay (AID 1918985); also: potency is read from the fitted curve at half-maximal effect; nearly all actives have a fitted effect of over 40% in size
Summary of the method: as §1

[4] = Quantitative High-Throughput drug screen in 47 multiple myeloma cell lines against the NCATS MIPE library collection: OCIMY5_PLB cell viability assay (AID 1918988); also: potency is read from the fitted curve at half-maximal effect; nearly all actives have a fitted effect of over 65% in size
Summary of the method: as §1

[5] = Quantitative High-Throughput drug screen in 47 multiple myeloma cell lines against the NCATS MIPE library collection: OPM1_PLB cell viability assay (AID 1918989); also: potency is read from the fitted curve at half-maximal effect; nearly all actives have a fitted effect of over 40% in size
Summary of the method: as §1

[6] = Quantitative High-Throughput drug screen in 47 multiple myeloma cell lines against the NCATS MIPE library collection: SKMM1_PLB cell viability assay (AID 1919863); settings: SKMM1 myeloma viability, CellTiter-Glo ATP, 48 h; viability: stronger effect = lower value; also: potency is read from the fitted curve at half-maximal effect; nearly all actives have a fitted effect of over 35% in size
Summary of the method: as §1

[7] = Quantitative High-Throughput drug screen in 47 multiple myeloma cell lines against the NCATS MIPE library collection: U266_ATCC cell viability assay (AID 1919864); also: potency is read from the fitted curve at half-maximal effect; nearly all actives have a fitted effect of over 35% in size
Summary of the method: as §1

[8] = Quantitative High-Throughput drug screen in 47 multiple myeloma cell lines against the NCATS MIPE library collection: XG6_PLB cell viability assay (AID 1919865); also: potency is read from the fitted curve at half-maximal effect; nearly all actives have a fitted effect of over 40% in size
Summary of the method: as §1

[9] = Quantitative High-Throughput drug screen in 47 multiple myeloma cell lines against the NCATS MIPE library collection: XG1_PLB cell viability assay (AID 1919866); also: potency is read from the fitted curve at half-maximal effect; nearly all actives have a fitted effect of over 35% in size
Summary of the method: as §1

[10] = Quantitative High-Throughput drug screen in 47 multiple myeloma cell lines against the NCATS MIPE library collection: VP6_DJ cell viability assay (AID 1919867)
Summary of the method: as §1

[11] = Quantitative High-Throughput drug screen in 47 multiple myeloma cell lines against the NCATS MIPE library collection: UTMC2_PLB cell viability assay (AID 1919868); settings: CellTiter-Glo ATP luminescence, 48 h; viability (% of DMSO control): at 45.8 µM (top of the series) unless noted; also: potency is read from the fitted curve at half-maximal effect; nearly all actives have a fitted effect of over 55% in size
Summary of the method: as §1

[12] = Quantitative High-Throughput drug screen in 47 multiple myeloma cell lines against the NCATS MIPE library collection: PCM6_Riken cell viability assay (AID 1919870); also: potency is read from the fitted curve at half-maximal effect; nearly all actives have a fitted effect of over 30% in size
Summary of the method: as §1

[13] = Quantitative High-Throughput drug screen in 47 multiple myeloma cell lines against the NCATS MIPE library collection: RPMI8226_ATCC cell viability assay (AID 1919871); also: potency is read from the fitted curve at half-maximal effect; nearly all actives have a fitted effect of over 30% in size
Summary of the method: as §1

[14] = Quantitative High-Throughput drug screen in 47 multiple myeloma cell lines against the NCATS MIPE library collection: KMS11_JCRBsus cell viability assay (AID 1919873); also: potency is read from the fitted curve at half-maximal effect; nearly all actives have a fitted effect of over 50% in size
Summary of the method: as §1

[15] = Quantitative High-Throughput drug screen in 47 multiple myeloma cell lines against the NCATS MIPE library collection: KMS28BM_JCRB cell viability assay (AID 1919874)
Summary of the method: as §1

[16] = qHTS for identification of novel therapeutic agents for treatment of microphthalmiaassociated transcription factor (MiT) renal cell carcinoma (RCC) (AID 1963991; calls by dose curve; also: potency is read from the fitted curve at half-maximal effect); settings: CellTiter-Glo, 48 h; for Potency: active = Z-AUC below -0.8 in all three lines; for z-score: stronger effect = lower value
Summary of the method: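 Three TFE3-fusion RCC cell lines (UOK109, UOK124, UOK145), 500 cells/well, were exposed to the 1912-compound MIPE 4.0 library for 48 hours at 37 C. Viability was read by CellTiter-Glo luminescence, normalised to DMSO (100%) and empty wells (0%), with 11-concentration curve fits.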

[17] = Quantitative High-Throughput drug screen in 47 multiple myeloma cell lines against the NCATS MIPE library collection: OCIMY7_PLB cell viability assay (AID 1918987); also: potency is read from the fitted curve at half-maximal effect; nearly all actives have a fitted effect of over 65% in size
Summary of the method: as §1

[18] = Quantitative High-Throughput drug screen in 47 multiple myeloma cell lines against the NCATS MIPE library collection: PE2_PLB cell viability assay (AID 1919869)
Summary of the method: as §1

[19] = Quantitative High-Throughput drug screen in 47 multiple myeloma cell lines against the NCATS MIPE library collection: OPM2_DSMZ cell viability assay (AID 1919872); also: potency is read from the fitted curve at half-maximal effect; nearly all actives have a fitted effect of over 30% in size
Summary of the method: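 Relative luminescence from CellTiter-Glo served as the viability signal, referenced to DMSO-treated (100%) and cell-free medium (0%) controls. Treatment lasted 48 hours at 37C with 500 cells per well.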

[20] = qHTS drug screen for cell cycle checkpoint inhibitors in PARPi-resistant BRCA-mutant ovarian cancer cell lines. (AID 1963452; calls by dose curve); settings: PEO1/OlaR viability, CellTiter-Glo luminescence, 96 h, stronger effect = lower value
Summary of the method: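 PEO1, PEO4 and PEO1/OlaR ovarian cancer cells, 600 per well, exposed 96 h at 37C to a dilution series. Viability read by CellTiter-Glo luminescence, normalized to DMSO and empty wells; activity summarized as Z-AUC.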

[21] = TFE3-RCC UOK109 viability, measured here: UOK109 Z-AUC
[22] = TFE3-RCC viability, measured here: UOK124 Z-AUC
[23] = TFE3-RCC viability, measured here: UOK145 Z-AUC
[24] = measured here: PEO1 parental Z-AUC

CC[C@H]1CN2CCc3cc(OC)c(OC)cc3[C@H]2C[C@@H]1C[C@@H]1NCCc2cc(OC)c(OC)cc21
active: Potency [1] 296 nM | Potency [2] 59 nM | Potency [3] 132 nM | Potency [4] 187 nM | Potency [5] 235 nM | Potency [6] 296 nM | Potency [7] 93.5 nM | Potency [8] 105 nM | Potency [9] 148 nM | Potency [10] 148 nM | Potency [11] 187 nM | Potency [12] 166 nM | Potency [13] 148 nM | Potency [14] 166 nM | Potency [15] 235 nM | Potency ([16]; TFE3-RCC UOK109 viability) 166 nM
-1.94: z-score [16, 21]
-1.32: z-score [16, 22]
-3.58: z-score [16, 23]

CCn1cc(-c2ccnc3[nH]c(-c4cccc(CN(C)C)c4)cc23)c(-c2ccc(NC(=O)N(C)C)cc2)n1
active: Potency [1] 11800 nM | Potency [2] 2090 nM | Potency [3] 10500 nM | Potency [17] 187 nM | Potency [5] 2960 nM | Potency [6] 18700 nM | Potency [7] 14800 nM | Potency [8] 935 nM | Potency [9] 1180 nM | Potency [10] 1480 nM | Potency [11] 743 nM | Potency [18] 11800 nM | Potency [12] 9350 nM | Potency [13] 14800 nM | Potency [19] 11800 nM | Potency [14] 833 nM | Potency [15] 6620 nM

Cc1[nH]nc2ccc(-c3cncc(OC[C@@H](N)Cc4ccccc4)c3)cc12
-1.59: Z-AUC [20, 24]
inactive: Z-AUC [20] -1.08
active: Potency [1] 4180 nM | Potency [2] 935 nM | Potency [3] 4690 nM | Potency [17] 33.2 nM | Potency [5] 2350 nM | Potency [6] 8330 nM | Potency [7] 59 nM | Potency [8] 935 nM | Potency [9] 590 nM | Potency [10] 833 nM | Potency [11] 590 nM | Potency [12] 526 nM | Potency [13] 5900 nM | Potency [19] 9350 nM | Potency [14] 1180 nM | Potency [15] 296 nM
-1.81: Z-AUC ([20]; measured here: PEO4 Z-AUC)

COc1cc(OC2CCN(C)CC2)ccc1Nc1ncc2c(n1)n(C1CCCC1)c(=O)n2C
active: Potency [1] 16600 nM | Potency [2] 7430 nM | Potency [3] 16600 nM | Potency [17] 2960 nM | Potency [4] 9350 nM | Potency [5] 7430 nM | Potency [7] 14800 nM | Potency [8] 4690 nM | Potency [9] 4690 nM | Potency [10] 4180 nM | Potency [11] 7430 nM | Potency [18] 9350 nM | Potency [12] 10500 nM | Potency [14] 16600 nM | Potency [15] 16600 nM
0.275: Z-AUC ([20]; measured here: PEO4 Z-AUC)
0.287: Z-AUC [20, 24]
inactive: Z-AUC [20] 0.704

Cc1cc(Nc2cc(NC(=O)c3c(Cl)cccc3Cl)ccn2)nc(N)n1
active: Potency [1] 26400 nM | Potency [2] 1660 nM | Potency [3] 1180 nM | Potency [17] 590 nM | Potency [7] 6620 nM | Potency [8] 4690 nM | Potency [9] 1180 nM | Potency [10] 1660 nM | Potency [11] 2960 nM | Potency [18] 2960 nM | Potency [12] 2350 nM | Potency [14] 372 nM

CC(C)CC(=O)Nc1n[nH]c2c1CN(C(=O)C1CCN(C)CC1)C2(C)C
inactive: Z-AUC [20] -0.913
-0.186: Z-AUC [20, 24]
-0.504: Z-AUC ([20]; measured here: PEO4 Z-AUC)
active: Potency [1] 1180 nM | Potency [2] 833 nM | Potency [3] 1180 nM | Potency [4] 1320 nM | Potency [5] 2090 nM | Potency [6] 4690 nM | Potency [7] 1870 nM | Potency [8] 935 nM | Potency [9] 1660 nM | Potency [10] 1480 nM | Potency [11] 2350 nM | Potency [18] 2090 nM | Potency [12] 743 nM | Potency [13] 4180 nM | Potency [19] 2350 nM | Potency [14] 1480 nM | Potency [15] 2350 nM

CC(C)c1cnn2c(NCc3ccccc3)cc(N[C@@H](CO)[C@H](O)CO)nc12
active: Potency [1] 296 nM | Potency [2] 148 nM | Potency [3] 662 nM | Potency [4] 235 nM | Potency [5] 235 nM | Potency [6] 372 nM | Potency [7] 296 nM | Potency [8] 235 nM | Potency [9] 264 nM | Potency [10] 187 nM | Potency [11] 209 nM | Potency [18] 235 nM | Potency [12] 93.5 nM | Potency [13] 332 nM | Potency [14] 148 nM | Potency ([16]; TFE3-RCC UOK109 viability) 372 nM
inactive: Z-AUC [20] -1.87
-1.77: Z-AUC ([20]; measured here: PEO4 Z-AUC)
-1.04: z-score [16, 21]
-1.84: z-score [16, 23]
-0.933: z-score [16, 22]
-1.92: Z-AUC [20, 24]

Cc1cc(N2CCOCC2)cc2[nH]c(-c3c(NC[C@@H](O)c4cccc(Cl)c4)cc[nH]c3=O)nc12
-0.435: Z-AUC [20, 24]
inactive: Z-AUC [20] -0.44
-0.57: Z-AUC ([20]; measured here: PEO4 Z-AUC)
active: Potency [1] 332 nM | Potency [2] 148 nM | Potency [3] 469 nM | Potency [17] 105 nM | Potency [5] 469 nM | Potency [7] 2640 nM | Potency [8] 83.3 nM | Potency [9] 187 nM | Potency [10] 148 nM | Potency [11] 66.2 nM | Potency [18] 148 nM | Potency [12] 332 nM | Potency [13] 469 nM | Potency [19] 3720 nM | Potency [14] 26.4 nM
